In test [1] the target is Furin (Homo sapiens) (UniProt P09958). The experiment in a line: Furin counterscreen qHTS for Zika virus inhibitors (AID 1347149).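 Further: purified recombinant full-length human furin enzyme at 5 nM; fluorescence gain from furin cutting a BOC-RVRR-AMC peptide substrate over 15 min; top concentration of the series differs between compounds; nearly all actives have a fitted effect of over 70% in size.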 Particulars: furin enzymatic counterscreen, fluorogenic substrate; series mostly up to 114 µM. The method in brief:
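Counterscreen measures cleavage of 2 microM BOC-RVRR-AMC, below its ~15 microM Km, by 5 nM full-length human furin at pH 7.0 after a 15-min compound preincubation. Inhibition derives from the 15-min fluorescence increase at 37C.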
(In general: Counterscreens check selectivity or assay interference.)

Test [2] in a line: HepG2 cells viability qHTS for Zika virus inhibitors (AID 1347168). As to conditions: Zika counter-screen; series mostly up to 45.9 µM. The method in brief: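 Luminescent ATP readout (CellTiter Glo) after 30 min at 37 degrees C gives viability; cells in DMEM + 4% FBS were treated 24 to 48 hours with compound, following overnight attachment.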
A short description of test [3]: Tertiary RLuc qRT-PCR qHTS assay for Zika virus inhibitors (AID 1347169). Further: potency means the concentration at half of the fitted maximal effect; nearly all actives have a fitted effect of over 55% in size. As to conditions: infected Vero cells, reporter luminescence, 48-72 h; series mostly up to 1.74 µM. The method in brief: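 Vero cells (1,000/well) infected with recombinant ZIKV-RLuc (Cambodian) at MOI 1-2 after compound addition, 48-72 hrs at 37 degrees C. Live-cell Renilla luciferase substrate added; luminescence read after 1-1.5 hrs.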
(Quantitative PCR measures a nucleic acid by following its amplification.)

The test system of test [4] is Zika virus NS2B-NS3 protease (linked construct). The experiment in a line: Confirmatory screen NINDS AMC qHTS for Zika virus inhibitors (AID 1347152). Further: potency means the concentration at half of the fitted maximal effect; nearly all actives have a fitted effect of over 70% in size. Particulars: Purified linked NS2B-NS3, AMC substrate fluorescence; series mostly up to 110 µM. The gist of the method:
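Linked NS2B-NS3 protease, 1 nM, in 10 mM Tris-HCl pH 8.0, 0.01% Tween 20; compounds preincubated 15 min at room temperature. Nle-KRR-AMC 10 microM (Km 18.3 µM); 15-min fluorescence change (340/450 nm) fitted to 4-parameter Hill.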
A general note: Quantitative high-throughput screening tests each substance at several concentrations.

Test [5] relates to Zika virus NS2B-NS3 protease (unlinked complex). The experiment in a line: Confirmatory screen GU AMC qHTS for Zika virus inhibitors (AID 1347153). Further: potency means the concentration at half of the fitted maximal effect; nearly all actives have a fitted effect of over 70% in size. Particulars: Recombinant NS2B-NS3 protease, AMC substrate fluorescence; series mostly up to 111 µM. The gist of the method: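 Unlinked enzyme 25 nM, Tris pH 8.0/0.01% Tween 20; cpd 15 min RT, dark; + AMC substrate 10 µM (Km 18.3 µM); 340/450 nm read at t0 and 15 min; % inhibition → 4-param fit.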

In test [6] the test system is Zika virus NS2B-NS3 protease (linked). The experiment in a line: 384 well plate NINDS AMC confirmatory qHTS for Zika virus inhibitors (AID 1347163). Further: potency means the concentration at half of the fitted maximal effect; nearly all actives have a fitted effect of over 50% in size. As to conditions: Recombinant NS2B-NS3 protease, Ac-VKTGKR-AMC fluorescence; series mostly up to 1 mM. The method in brief: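 Enzyme (5, 30 or 60 nM final) first met test compounds for ~15 min. The AMC-tagged peptide Ac-VKTGKR-AMC followed at 30 microM. Fluorescence was then recorded at 25 min and scaled against no-enzyme and no-inhibitor wells.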

Test [7] concerns NIH3T3. The test is described as follows: qHTS assay to identify novel small-molecules to repurpose for Merkel cell carcinoma treatment (AID 1296009). Further: nearly all actives have a fitted effect of over 60% in size. Further: potency means the concentration at half of the fitted maximal effect. Particulars: MCC and control cell lines, CellTiter-Glo viability, 72 h; series mostly up to 9.27 µM. The gist of the method: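 Cell viability measured by CellTiter-Glo following 72 hr compound treatment at 37 degree celsius, with NPC and MIPE libraries tested in 8- and 11-point concentration series.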

A short description of test [8]: ZIKV-mCherry secondary qHTS for Zika virus inhibitors (AID 1347158). Further: potency means the concentration at half of the fitted maximal effect. Particulars: Vero cells, ZIKV-mCherry infection imaging, 48-72 h; series mostly up to 49.2 µM. The method in brief:
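Read-out is percent infection: mCherry-positive Vero cells (nuclear-proximal intensity >450 RFU, 3 SD above negative controls) counted by high-content imaging of Hoechst-stained, PFA-fixed wells after 48-72 h with ZIKV-mCherry at MOI 1 and compound.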

Test [9] is described as follows: P-glycoprotein substrates identified in KB-3-1 adenocarcinoma cell line, qHTS therapeutic library screen (AID 1346986).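 Further: potency means the concentration at half of the fitted maximal effect; potency is for cytotoxicity meaning loss of cell viability; nearly all actives have a fitted effect of over 60% in size.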 Particulars: KB-3-1 parental cells viability, CellTiter-Glo, 72 h; series mostly up to 44.5 µM. The gist of the method:
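Dose-response cytotoxicity, KB-3-1 vs P-gp-high KB-8-5-11, no colchicine in assay medium. Read: CellTiter-Glo at 72 h.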

The target in test [10] is N-terminal Xaa-Pro-Lys N-methyltransferase 1 (Homo sapiens) (UniProt Q9BV86). The experiment in a line: Confirmatory qHTS for Inhibitors of N-terminal methyltransferase 1 (NTMT1): MTaseGlo Assay (AID 1645874). Further: nearly all actives have a fitted effect of over 65% in size. Further: potency means the concentration at half of the fitted maximal effect. As to conditions: NTMT1 enzyme, MTase-Glo SAH luminescence; series mostly up to 100 µM. The method in brief:
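Room-temperature NTMT1 reaction, 30 min, with 100 uM SAM and 1 uM SPKRIA substrate; enzyme 125 nM. Read-out: MTase-Glo luminescence, normalized to no-enzyme and DMSO controls.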

In test [11] the test system is Zika virus NS2B-NS3 protease. The test is described as follows: Primary screen GU AMC qHTS for Zika virus inhibitors (AID 1347154). Further: nearly all actives have a fitted effect of over 70% in size. As to conditions: Zika NS2B-NS3 unlinked protease, AMC fluorogenic substrate; series mostly up to 54.1 µM. The method in brief:
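Fluorogenic AMC-substrate cleavage by noncovalent NS2B-NS3 protease complex (25 nM, pH 8.0 Tris buffer with Tween 20) followed for 15 minutes at room temperature (~20% conversion). Percent inhibition from ex340/em450 signal change, fitted by 4-parameter Hill equation.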

Test [12] can be described thus: Primary qHTS for small molecule stabilizers of the endoplasmic reticulum resident proteome: Secreted ER Calcium Modulated Protein (SERCaMP) assay (AID 1508630). Particulars: SH-SY5Y GLuc-SERCaMP (Gaussia luciferase released on ER calcium loss) secretion, thapsigargin, luminescence; series mostly up to 38.4 µM. The gist of the method:
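The SH-SY5Y reporter protocol was run at 3 concentrations up to 38.3 uM (primary) or 11 concentrations (follow-up): 16 h compound, 100 nM thapsigargin for 4 h, then extracellular luciferase luminescence.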

Test [13] addresses Cytochrome P450 3A4 (Homo sapiens) (UniProt P08684). The test is described as follows: Cytochrome P450 family 3 subfamily A member 4 (CYP3A4) small molecule antagonists: luciferase qHTS assay (AID 1645841; active means well fitted curve in the direction sought with a large enough effect in the repeat runs; an effect the other way counts as inactive or inconclusive; further: nearly all actives have a fitted effect of over 45% in size). As to conditions: P450-Glo CYP3A4 enzyme assay, luciferin luminescence; series mostly up to 57.4 µM. The method in brief: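 Luminescent CYP3A4 activity readout: compounds plus enzyme-substrate mix 10 min at room temperature, reaction started with NADPH regenerating system for 1 h, stopped with detection reagent, read after 20 min. Ketoconazole served as control.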

A short description of test [14]: NCATS anti-infectives library activity on HEK293 viability as a counter-qHTS vs the C. elegans viability qHTS (AID 1745854). Particulars: HEK293 viability counter-screen; series mostly up to 41.8 µM. The gist of the method:
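CellTiter-Glo luminescence, read on a CCD imager, scored viability of HEK293 cells after 24 hr compound exposure at 37C. Library tested in several concentrations, 1:5 steps, up to 41.7 uM; digitonin served as control.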

Test [15] is described as follows: Counterscreen qHTS for small molecule stabilizers of the endoplasmic reticulum resident proteome: GLuc-NoTag assay (AID 1508627).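 Further: SH-SY5Y cells given compound then 100 nM thapsigargin to empty ER calcium.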 As to conditions: Gaussia luciferase NoTag secretion counterscreen, luminescence, thapsigargin 100 nM for final 4 h; series mostly up to 76.4 µM. The method in brief:
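Counterscreen line: SH-SY5Y-GLuc-NoTag cells, treated with compound 19 hr before a 4 hr, 100 nM thapsigargin calcium depletion. Secreted Gaussia luciferase in the medium was measured by luminescence after coelenterazine was added (0.07x final), with cells unlysed.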

Test [16] is described as follows: Confirmatory qHTS for small molecule stabilizers of the endoplasmic reticulum resident proteome: Secreted ER Calcium Modulated Protein (SERCaMP) assay (AID 1508628). Further: potency means the concentration at half of the fitted maximal effect; nearly all actives have a fitted effect of over 40% in size. As to conditions: SERCaMP secreted luciferase ER calcium/proteostasis reporter; series mostly up to 76.3 µM. The method in brief: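 GLuc-SERCaMP-expressing SH-SY5Y cells, pretreated 16 h with compound, are challenged with thapsigargin to empty ER calcium stores; after 4 h, coelenterazine is added directly to the medium and luminescence is imaged.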

Records with an inconclusive call do not appear. Unmarked numbers belong to inactive results. The source made the active and inactive calls. Unless noted, the call rests on the fitted dose curve; in most records, active means well fitted curve in the direction sought with a large enough effect; inconclusive means small, poorly fitted or top-dose-only effect, or another doubt; inactive means no such curve, though single readings can be large; an effect the other way counts as inactive or inconclusive.

Sequence of Furin (Homo sapiens) (P09958 whole entry, looked up): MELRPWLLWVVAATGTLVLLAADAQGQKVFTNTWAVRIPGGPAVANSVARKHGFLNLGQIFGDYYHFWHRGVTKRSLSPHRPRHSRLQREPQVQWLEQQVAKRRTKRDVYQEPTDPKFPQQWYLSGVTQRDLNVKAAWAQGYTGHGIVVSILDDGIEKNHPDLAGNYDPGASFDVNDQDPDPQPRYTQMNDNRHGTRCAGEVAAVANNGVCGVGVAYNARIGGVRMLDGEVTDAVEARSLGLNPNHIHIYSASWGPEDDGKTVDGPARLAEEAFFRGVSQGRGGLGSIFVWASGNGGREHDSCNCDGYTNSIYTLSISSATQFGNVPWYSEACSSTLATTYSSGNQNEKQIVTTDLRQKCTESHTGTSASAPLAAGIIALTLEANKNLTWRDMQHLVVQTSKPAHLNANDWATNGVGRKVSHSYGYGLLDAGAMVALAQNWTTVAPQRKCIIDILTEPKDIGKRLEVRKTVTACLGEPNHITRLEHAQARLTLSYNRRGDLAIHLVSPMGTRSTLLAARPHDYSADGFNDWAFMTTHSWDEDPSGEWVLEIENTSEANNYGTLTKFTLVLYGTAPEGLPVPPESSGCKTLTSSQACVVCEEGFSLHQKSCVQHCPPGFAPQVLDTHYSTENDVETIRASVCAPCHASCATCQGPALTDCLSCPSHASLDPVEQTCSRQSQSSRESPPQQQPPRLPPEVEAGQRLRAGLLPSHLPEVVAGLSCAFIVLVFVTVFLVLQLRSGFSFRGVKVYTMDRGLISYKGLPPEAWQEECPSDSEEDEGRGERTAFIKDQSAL
Sequence of N-terminal Xaa-Pro-Lys N-methyltransferase 1 (Homo sapiens) (Q9BV86 whole entry, looked up): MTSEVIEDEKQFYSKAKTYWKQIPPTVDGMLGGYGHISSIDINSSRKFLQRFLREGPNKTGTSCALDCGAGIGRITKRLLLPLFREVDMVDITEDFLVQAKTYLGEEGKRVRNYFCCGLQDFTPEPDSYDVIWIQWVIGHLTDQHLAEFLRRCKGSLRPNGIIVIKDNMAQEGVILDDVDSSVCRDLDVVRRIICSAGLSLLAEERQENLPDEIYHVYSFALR
Sequence of Cytochrome P450 3A4 (Homo sapiens) (P08684 whole entry, looked up): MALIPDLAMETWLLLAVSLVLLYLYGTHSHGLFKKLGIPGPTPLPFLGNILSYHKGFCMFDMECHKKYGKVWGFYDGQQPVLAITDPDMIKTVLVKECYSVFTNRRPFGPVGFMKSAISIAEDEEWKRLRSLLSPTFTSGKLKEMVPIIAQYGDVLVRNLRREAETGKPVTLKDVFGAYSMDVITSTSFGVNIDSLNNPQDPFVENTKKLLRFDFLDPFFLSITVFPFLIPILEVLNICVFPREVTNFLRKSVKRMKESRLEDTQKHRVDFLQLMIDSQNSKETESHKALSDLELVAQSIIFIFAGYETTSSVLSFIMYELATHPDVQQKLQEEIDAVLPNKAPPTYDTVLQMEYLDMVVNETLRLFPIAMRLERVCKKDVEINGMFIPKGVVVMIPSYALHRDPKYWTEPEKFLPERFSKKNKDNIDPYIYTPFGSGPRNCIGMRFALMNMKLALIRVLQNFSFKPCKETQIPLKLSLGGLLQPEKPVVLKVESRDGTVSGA

With `CC(=O)N1c2ccc(-c3ccc(C(=O)O)cc3)cc2C(Nc2ccc(Cl)cc2)CC1C` (configuration not stated), the Potency entry in test [1] and in test [2] was “inactive” each time. The Potency in test [3] was 0.093 µM (active). Turning to `CC1CCN(C(c2ccc(F)cc2)c2ccc(C(C)C(=O)O)cc2-c2ccc(C(F)(F)F)cc2)CC1` (configuration not stated), the Potency result in [1] and in test [2] was “inactive” in each case. Also, the Potency was 13.9 µM (active) in test [4], 15.6 µM (active) in [5] and 0.891 µM (active) in [6]. Turning to `O=C(c1ccc(F)c(F)c1Nc1ccc(I)cc1F)N1CC(O)([C@@H]2CCCCN2)C1`, the Potency in [7] is 9.2 µM (active). `O=C(NCc1ccc(Oc2ccccc2)cc1)c1nc(-c2cc(Br)c(O)c(Br)c2)no1`: the Potency was 13.9 µM (active) in [4], 7.08 µM (active) in test [8], 2.51 µM (active) in [6] and 8.29 µM (active) in test [3]. For the same compound, the Potency result in test [2] was “inactive”. For the compound `C[C@@H]1COCCN1c1cc(C2(S(C)(=N)=O)CC2)nc(-c2ccnc3[nH]ccc23)n1` (some centres not stated), in test [9], the Potency is 6.51 µM (active).

On to `C=CC(=O)Nc1cc(Nc2nccc(-c3cn(C)c4ccccc34)n2)c(OC)cc1N(C)CCN(C)C`, for which the Potency in test [9] is 10.3 µM (active). `CC(C)(C)c1ccc(-c2nc3ccccc3[nH]2)cc1`: in test [10], the Potency was 8.91 µM (active). `O=C(NC(NC(=S)Nc1ccc(F)c([N+](=O)[O-])c1)C(Cl)(Cl)Cl)C(c1ccccc1)c1ccccc1` (configuration not stated): the Potency entry in test [11] and in [12] was “inactive” each time. In the case of `C=C1[C@@H](C2=CC(=O)OC2)CC[C@@]2(O)[C@@H]1CC1[C@H]2CC[C@@H]2C[C@@H](O[C@H]3O[C@@H](C)[C@@H](O[C@@H]4O[C@H](CO[C@@H]5O[C@H](CO)[C@@H](O)[C@H](O)[C@H]5O)[C@@H](O)[C@H](O)[C@H]4O)[C@H](OC)[C@H]3O)CC[C@]12C` (some centres not stated), the Potency entry in test [7] is “inactive”. On to `Nc1nc(NCC2CCC(CNS(=O)(=O)c3cccc4ccccc34)CC2)nc2ccccc12` (configuration not stated), for which the Potency result in test [11] and in test [12] was “inactive” in each case. As for `Cc1ccc(C(=O)N2CCN(c3ccc([N+](=O)[O-])cc3)CC2)cc1Cl`, in [13], the call was inactive. For `CCOC(=O)c1cccc(CNc2ccc(N(C)C(=O)Nc3ccccc3)cc2)c1`, in test [14], the call was inactive. In the case of `COc1ccccc1NC(=O)Nc1ccc2ccccc2c1`, in [10], the Potency result was “inactive”.

`Oc1ccc(Nc2nc(-c3ccc(Cl)cc3)cs2)cc1`: in test [15], the Potency entry is “inactive”. In addition, the Potency in [16] was 2 µM (active).

Values taken from PubChem BioAssay (NCATS).
